Usually inhibition stands for the drop in the measured response relative to a control, in per cent.

In all, about 290,000 compounds went through this assay and about 27,000 (9.3%) were called active. The entries come from a sample that favours actives as a whole. A number with no mark means an inactive call. No stated cut-off is given here; in the data, active means inhibition mostly above about 28% (no sharp cut-off); inactive means mostly below about 43%. Where a SMILES comes first, the peptide text is derived from it. Bridges are numbered along the chain shown (N, C = ends).

The assay is described as follows: A qHTS for Small Molecule Inhibitors of Shiga Toxin. Further: 0% is about no effect. The following applies: Vero cells, Shiga toxin protein synthesis inhibition reporter; at 38.7 µM, stronger effect = higher value. On the technique in general: Quantitative high-throughput screening tests each substance at several concentrations.
Take `COc1ccc(C23NCCN2C(=O)c2ccccc23)cc1` (stereo not drawn): the inhibition was -8.39%. In the case of `CCN1C(=O)/C(=C2\SC(N3CCCCC3)=NC2=O)c2ccccc21` it was 52.1% (active); in that of `Cc1c(C(=O)NCC(c2ccco2)N2CCCC2)oc2ccc(Cl)cc12` (stereo not drawn), 49.7%; in that of `CCCC(C)NC(=O)C1CCN(C(=O)C2CC(=O)N(c3ccc(C)cc3)C2)CC1` (stereo not drawn), 9.21%. In the case of `Cc1ccc(CNS(=O)(=O)c2ccc3c(c2)N(C)CCO3)cc1` it was -2.13%; in that of `CCC(C)NCC(=O)Nc1ccc([N+](=O)[O-])cc1C(=O)Nc1ccccc1F` (stereo not drawn), 13%. Consider `NC(=O)c1cc2ccccc2o/c1=N/NC(=O)c1cccc(F)c1`, for which the inhibition was 13.8%.

On to `O=C(OCC(=O)N1CCCC1)c1ccco1`, for which the inhibition is 24.9%. In the case of `CC(C(=O)NC1CCS(=O)(=O)C1)N1C(=O)/C(=C/c2ccc(Cl)cc2)SC1=S` (stereo not drawn) it was -2.44%. In the case of `COc1ccc(N=C(C)c2sc3ccccc3c2O)cc1` it was 122% (active); in that of `O=C1CCCC(O)=C1N=Nc1ccc(S(=O)(=O)N2CCOCC2)cc1`, 22.3%. On to `O=C(CCS(=O)(=O)Cc1ccccc1)Nc1ccc2c(c1)OCCO2`, for which the inhibition was -14.4%. With `C[C@@H](O)[C@@H]1NC(=O)[C@H](CCCCN)NC(=O)[C@H](Cc2c[nH]c3ccccc23)NC(=O)[C@H](Cc2ccccc2)NC(=O)[C@H](Cc2ccccc2)NC(=O)[C@H](CC(N)=O)NC(=O)[C@H](CCCCN)NC(=O)[C@@H](NC(=O)[C@@H]2CCCN2)CSSC[C@@H](C(=O)N[C@@H](CCCCN)C(=O)O)NC(=O)[C@H](CO)NC(=O)[C@H](CO)NC(=O)[C@H](Cc2ccccc2)NC1=O` (H-PCKNFFWKTFSSCK-OH; disulfide 2-13), the inhibition was -9.69%. For `CC(=O)N1CCN(CC(=O)Nc2ccc(SC(F)F)cc2)CC1`, the inhibition was -12.2%. The value for `O=C(Nc1cccc(-c2nc3ccccc3[nH]2)c1)c1ccc(C(=O)Nc2cccc(-c3nc4ccccc4[nH]3)c2)cc1` was 62.5% (active); that for `O=C(c1cc2cc(Br)cc(Br)c2oc1=O)N1CCOCC1` was 11.8%. The value for `CCCN(CCC)C(=S)Nc1cc(C(=O)OC)ccc1C(=O)OC` was -14.3%; that for `COc1ccc(S(=O)(=O)N2CCOCC2)cc1C(=O)NC1CCCCC1` was -17%. In the case of `Cc1cccc(N2C(=O)CC(SC(N)=Nc3ccccc3)C2=O)c1` (stereo not drawn) it was -8.18%; in that of `Cc1ccc(C(=O)Nc2nnc(-c3ccncc3)s2)o1`, -10.6%. For `COc1ccc(/C=C(/NC(=O)c2ccco2)C(=O)Nc2ccc(C(C)=O)cc2)cc1`, the inhibition was -4.34%. The value for `Cc1ccnc(N2C(=O)c3ccccc3C2Nc2ccc3c(c2)OCCO3)c1` (stereo not drawn) was 162% (active).

Take `Cc1ccc(NS(=O)(=O)c2ccc(C(C)(C)C)cc2)cn1`: the inhibition is 1.36%. On to `O=C(c1ccc(S(=O)(=O)N2CCCC2)cc1)N1CCN(c2ccccc2F)CC1`, for which the inhibition was -13.1%. In the case of `C=CCN(CC=C)C(=O)COC(=O)c1n[nH]c2ccccc12` it was 10.1%; in that of `CCC(C(=O)OC)n1cnc2c(oc3ccccc32)c1=O` (stereo not drawn), 27.3%. Take `O=C(Oc1ccccc1C(=S)N1CCCCC1)c1cc([N+](=O)[O-])cc([N+](=O)[O-])c1`: the inhibition was 13%. For the compound `CC(C)[C@H](NC(=O)N1CCn2c1nc1ccccc12)C(=O)NC1CC1`, the inhibition is 25.9%. In the case of `Cn1c(SCc2nc3ccccc3s2)nnc1-c1ccc2c(c1)OCO2` it was 59% (active). In the case of `COc1ccc(-c2ocnc2C(=O)Nc2ccc3c(c2)CCC3)cc1` it was -10.8%. In the case of `Cc1nc2ccccc2cc1OCc1ccc(F)cc1` it was 29.8% (active); in that of `CCn1cc(CN2CCC(C(=O)Nc3cccc(-c4cccc(Cl)c4)c3)CC2)cn1`, -25.7%; in that of `COc1ccc(Br)cc1C1C2C=CCC(C)C2C(=O)N1Cc1ccccc1` (stereo not drawn), 2.19%. In the case of `Cc1nnc(NC(=O)CCCOc2ccccc2)s1`, the inhibition is -8.1%. The value for `CC(C)(C)NC(=O)C(=O)NN=C1CCCCCCC1` was 60.6% (active); that for `CCCC(C(=O)NC1CCCC1)N(C(=O)Cn1nnc(-c2ccc(C)o2)n1)c1cccc(O)c1` (stereo not drawn) was -4.05%; that for `COc1ccc(-c2cc(=O)oc3cc(OC(C)C(=O)NCC4CCC(C(=O)O)CC4)ccc23)cc1` (stereo not drawn) was -4.72%. The value for `COc1cccc(NC(=O)Nc2nnc(N3CCCCC3C)s2)c1` (stereo not drawn) was 53.2% (active); that for `COC(=O)c1ccccc1N=Nc1c(C)[nH][nH]c1=O` was 1.81%; that for `CCCCC(=O)Nc1ccc2c(c1)OCCO2` was 70.5% (active). For `CCNC(=S)N(CCN(CC)CC)Cc1cc2cc3c(cc2[nH]c1=O)OCO3`, the inhibition is -7.63%. On to `O=c1cc(Cl)c2ccccc2n1-c1ccccc1`, for which the inhibition is -8.33%.

For the compound `CCn1c(CNC(=O)c2cc(OC)c(OC)c(OC)c2)cc2cc(C)ccc21`, the inhibition is 2.16%.

As for `Cc1ccc2[nH]cc(CCNC(=O)C3CCCCC3)c2c1`, the inhibition was -0.198%.

As for `COc1ccc(-c2noc(CSc3ccc(C)cc3)n2)cc1`, the inhibition was 14.3%. As to `CC(C)(C)c1ccc(C(=O)N2CCC(C(=O)N3CCCCC3)CC2)cc1`, the inhibition was -4.15%. In the case of `CCOC(=O)C1(CCc2ccccc2)CCN(Cc2ccco2)CC1` it was -2.54%; in that of `Cc1ccc(-n2c(SCC(=O)NCCC3=CCCCC3)nc3n[nH]c(C)c3c2=N)cc1Cl`, -4.66%; in that of `COc1ccccc1-n1ccnc1SCC(=O)NC(C)(C)C`, 18.7%. As for `Cn1nccc1C(=O)NC1CCCc2c1cnn2-c1ccc(F)cc1F` (stereo not drawn), the inhibition was 10.4%. Regarding `Cc1cc(C)c(NC(=O)CN2CCCCCC2)c(C)c1`, the inhibition was 83.4% (active).

Turning to `CC(CO)NCC12CC3CC(CC(C3)C1)C2` (stereo not drawn), the inhibition was 2.32%. As for `CCc1ccc(S(=O)(=O)Nc2cc3c(cc2N2CCCCC2)n(C)c(=O)c(=O)n3C)cc1`, the inhibition was -14.2%. The value for `O=C(/C=C/c1ccco1)Nc1cccc(-c2nc3ccccc3[nH]2)c1` was 157% (active).

Turning to `O=c1c(-c2ccc(Cl)cc2)[n+]([O-])c2ccccc2n1OCc1nc2ccccc2[nH]1`, the inhibition is 59.6% (active). In the case of `O=C(NNS(=O)(=O)c1ccc([N+](=O)[O-])cc1)C1CCCCC1` it was -11%. In the case of `CCOCCCN(C)C1CCN(C(=O)c2oc3ccccc3c2NC(=O)COc2cccc(C)c2)CC1` it was -8.02%; in that of `CC(NC(=O)c1cc(-c2ccccc2)on1)c1ccccc1` (stereo not drawn), 0.984%; in that of `Cc1ccc(OCCCC(=O)Nc2ccc(S(=O)(=O)Nc3cc(C)nc(C)n3)cc2)cc1`, 12.9%. Regarding `Cc1cccc(-n2cnc(C(=O)NNC(=S)Nc3ccccc3)c2)n1`, the inhibition was -10.7%. The value for `O=C(Nc1cccc(-n2cnnn2)c1)c1cccnc1` was -4.33%. As for `Cc1cc(C(=O)N/N=C/c2ccccc2[N+](=O)[O-])c(C)o1`, the inhibition is 72.5% (active). In the case of `COc1cc(/C=N/Nc2nc3ccccc3s2)ccc1O` it was 62.5% (active); in that of `Cc1ccc(NC2CCCN(C(=O)CCC3(C)CC3)C2)cc1C` (stereo not drawn), -22.1%. The value for `Cc1ccc(S(=O)(=O)NCC2CCC(C(=O)N3CCOCC3)CC2)cc1` (stereo not drawn) was -3.33%; that for `O=C(CCCN1C(=O)/C(=C/c2cccs2)SC1=S)Nc1ccc(O)cc1` was 42.3%; that for `CCCCC(=O)Nc1c2c(nn1-c1ccc([N+](=O)[O-])cc1)CS(=O)(=O)C2` was 19.5%. In the case of `Fc1ccccc1N=C1Nc2cccc3cccc1c23`, the inhibition is 59% (active). In the case of `O=C(Nc1cccc2cccnc12)c1cccc(Cl)c1` it was 87.7% (active); in that of `CC(C)CC(=O)c1c[nH]c(C(=O)NCc2ccccc2)c1`, -10%. In the case of `O=C(O)CCC(=O)N(Cc1ccccc1)Cc1ccccc1` it was -10.9%; in that of `COc1ccc(N/C=C(\C2OC(=O)c3ccccc32)[N+](=O)[O-])cc1` (stereo not drawn), 15.2%. In the case of `Cc1ccc(C(=O)Cn2cccn2)cc1` it was 5.48%.

For `COc1ccc(C/C(C)=N/NC(=O)c2ccncc2)cc1`, the inhibition was 13.5%.

For the compound `O=C(CSc1ncn[nH]1)Nc1nc(-c2cccc([N+](=O)[O-])c2)cs1`, the inhibition was 8.25%. Take `CCCCc1nc(SCC(=O)Nc2nnc(C(C)C)s2)n[nH]1`: the inhibition is 24%. The value for `Cc1cc(C)c2nc(N(CCN(C)C)C(=O)/C=C/c3cccs3)sc2c1` was 2.24%; that for `CC(=O)c1sc(NC(=O)C2=NN(c3ccccc3)C(=O)CC2)nc1C` was 21.6%; that for `Cc1cccc(C(=O)OC(C)CN2CCCC2)c1` (stereo not drawn) was 5.97%.

On to `CCNS(=O)(=O)c1ccc(NC(=O)c2cncc(Br)c2)cc1`, for which the inhibition was -9.77%. For the compound `O=[N+]([O-])c1ccccc1/C=C/CN1CCC(O)CC1`, the inhibition was -7.66%. In the case of `COc1ccccc1Oc1nc(-c2cccnc2)nc2ccccc12` it was 10.4%.

Regarding `S=C(NCCc1ccccc1)NCC1CCCO1` (stereo not drawn), the inhibition is 0% (active). For the compound `Cc1ccc(C(=O)CNc2ccc(F)cc2)cc1`, the inhibition was 45.5% (active). For the compound `COc1ccc(NC(=O)C2CCCN(S(=O)(=O)c3cccc4cccnc34)C2)cc1` (stereo not drawn), the inhibition was -1.64%. As for `Cc1c(C(=O)NC2CCCCC2)oc2ccccc12`, the inhibition was 60.6%.

Regarding `O=C(CN1CCN(Cc2ccccc2)CC1)Nc1ccc(F)c(F)c1`, the inhibition is 14.5%. `CC(=O)Nc1ccc(/C=N/NC(=O)c2cccs2)cc1`: the inhibition is 97.3% (active). The value for `CN(C(=O)C1CCN(c2ncnc3c2nc2n3CCCCC2)CC1)C1CCCCC1` was -2.24%. The value for `CCn1c(SCC(=O)N/N=C/c2ccncc2)nc2ccccc21` was -2.17%; that for `Cc1ccc(C(=O)NNC(=O)c2cc3cc4ccccc4nc3s2)cc1` was -14.9%. Take `NS(=O)(=O)c1ccc(NC(=S)NC(=O)c2cccc(Br)c2)cc1`: the inhibition was 4.4%.

With `Cc1ccc2cc(C)c(N3CCN(c4ccc(F)cc4)CC3)nc2c1`, the inhibition is 27.6%.

For the origin of these results see PubChem BioAssay AID2315 (National Center for Advancing Translational Sciences (NCATS), 2010).
